What was measured:
Experiment in all cases: DAPPL (digital affinity profiling via proximity ligation, sequencing); 10 mM Tris-HCl pH 7.5, 50 mM NaCl, 1 mM DTT, 4% glycerol, room temperature, 30 min; GST-TFs on glutathione beads, 16-mer random dsDNA library, 0.1% formaldehyde crosslink after washing; high values mean tight binding
Conditions in all cases: protein: recombinant; tags: N-terminal GST; dsDNA, one strand shown
ELK1 = target: T1, ELK1 (Homo sapiens, UniProt P19419 1-428)
T1 sequence: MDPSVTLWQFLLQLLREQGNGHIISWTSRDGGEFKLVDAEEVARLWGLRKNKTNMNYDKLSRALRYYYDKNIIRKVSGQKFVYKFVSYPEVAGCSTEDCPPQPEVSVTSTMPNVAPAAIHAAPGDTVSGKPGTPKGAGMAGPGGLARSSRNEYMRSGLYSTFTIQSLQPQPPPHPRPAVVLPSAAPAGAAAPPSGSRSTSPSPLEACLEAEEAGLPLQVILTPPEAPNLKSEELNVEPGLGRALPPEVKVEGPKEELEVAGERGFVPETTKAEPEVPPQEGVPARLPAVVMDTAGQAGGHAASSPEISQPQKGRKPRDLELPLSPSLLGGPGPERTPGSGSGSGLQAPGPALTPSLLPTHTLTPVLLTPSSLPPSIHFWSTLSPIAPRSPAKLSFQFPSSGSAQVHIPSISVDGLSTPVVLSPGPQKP
Summary of the method: (§1)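 GST fusions of human transcription factors were expressed in yeast and captured with glutathione beads. Once given DNA barcodes and pooled alongside a tag-only sample, they were incubated for 30 min at room temperature with 200 nmole of a random double-stranded 16-mer DNA library in Tris/NaCl/DTT/glycerol buffer, then washed, crosslinked (0.1% formaldehyde), proximity-ligated, PCR-amplified and sequenced on an Illumina NextSeq500. The binding signal of each hexamer is its read frequency for a factor divided by its frequency for the tag-only sample.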

GABPA = target: T2, GABPA (Homo sapiens, UniProt Q06546 1-454)
T2 sequence: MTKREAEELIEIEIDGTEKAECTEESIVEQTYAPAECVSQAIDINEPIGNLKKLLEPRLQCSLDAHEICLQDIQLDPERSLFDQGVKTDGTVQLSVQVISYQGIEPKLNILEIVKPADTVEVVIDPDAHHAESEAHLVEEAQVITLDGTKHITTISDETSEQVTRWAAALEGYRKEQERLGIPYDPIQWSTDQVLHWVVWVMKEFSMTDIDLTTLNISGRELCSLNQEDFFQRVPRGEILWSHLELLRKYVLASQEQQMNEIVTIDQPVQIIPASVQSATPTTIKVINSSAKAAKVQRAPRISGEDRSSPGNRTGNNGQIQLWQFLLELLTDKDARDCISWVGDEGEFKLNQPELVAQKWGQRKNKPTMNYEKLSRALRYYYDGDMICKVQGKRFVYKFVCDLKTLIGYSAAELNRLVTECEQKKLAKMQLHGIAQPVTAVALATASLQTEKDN
Summary of the method: as §1

ELF1 = ELF1 (Homo sapiens, UniProt P32519 1-619)
Summary of the method: as §1

EHF = target: T3, EHF (Homo sapiens, UniProt Q9NZC4 1-300)
T3 sequence: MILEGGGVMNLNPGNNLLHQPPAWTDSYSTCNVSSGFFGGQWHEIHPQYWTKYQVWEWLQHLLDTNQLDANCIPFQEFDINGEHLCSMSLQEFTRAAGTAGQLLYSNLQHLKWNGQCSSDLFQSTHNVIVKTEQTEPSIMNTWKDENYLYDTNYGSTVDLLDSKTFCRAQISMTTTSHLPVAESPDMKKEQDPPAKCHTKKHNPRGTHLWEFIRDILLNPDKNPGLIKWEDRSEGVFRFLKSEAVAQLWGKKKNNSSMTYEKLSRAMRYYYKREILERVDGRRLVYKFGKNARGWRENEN
Summary of the method: as §1

SPIB = SPIB (Homo sapiens, UniProt Q01892 1-262)
Summary of the method: as §1

SPIC = target: T4, SPIC (Homo sapiens, UniProt Q8N5J4 1-248)
T4 sequence: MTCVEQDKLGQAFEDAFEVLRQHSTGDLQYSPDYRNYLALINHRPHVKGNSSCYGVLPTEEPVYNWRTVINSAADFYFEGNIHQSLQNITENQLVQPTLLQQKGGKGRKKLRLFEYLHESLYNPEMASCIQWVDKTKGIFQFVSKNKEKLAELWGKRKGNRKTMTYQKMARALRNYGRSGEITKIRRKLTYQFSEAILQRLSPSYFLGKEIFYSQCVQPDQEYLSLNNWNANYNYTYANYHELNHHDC
Summary of the method: as §1

ELK4 = target: T5, ELK4 (Homo sapiens, UniProt P28324-2 1-405)
T5 sequence: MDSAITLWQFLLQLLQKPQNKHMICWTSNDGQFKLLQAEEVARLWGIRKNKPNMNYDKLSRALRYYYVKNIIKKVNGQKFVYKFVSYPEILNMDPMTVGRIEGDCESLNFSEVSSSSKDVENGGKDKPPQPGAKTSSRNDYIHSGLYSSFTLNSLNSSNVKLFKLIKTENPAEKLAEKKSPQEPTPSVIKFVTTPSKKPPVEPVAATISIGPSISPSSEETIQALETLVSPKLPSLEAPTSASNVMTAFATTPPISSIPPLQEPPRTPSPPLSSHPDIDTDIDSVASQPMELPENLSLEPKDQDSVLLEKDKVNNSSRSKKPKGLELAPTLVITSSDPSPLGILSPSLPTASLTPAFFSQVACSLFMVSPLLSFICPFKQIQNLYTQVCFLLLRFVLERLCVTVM
Summary of the method: as §1

ETV1 = ETV1 (Homo sapiens, UniProt P50549 1-477)
Summary of the method: as §1

SPDEF = target: T6, SPDEF (Homo sapiens, UniProt O95238 1-335)
T6 sequence: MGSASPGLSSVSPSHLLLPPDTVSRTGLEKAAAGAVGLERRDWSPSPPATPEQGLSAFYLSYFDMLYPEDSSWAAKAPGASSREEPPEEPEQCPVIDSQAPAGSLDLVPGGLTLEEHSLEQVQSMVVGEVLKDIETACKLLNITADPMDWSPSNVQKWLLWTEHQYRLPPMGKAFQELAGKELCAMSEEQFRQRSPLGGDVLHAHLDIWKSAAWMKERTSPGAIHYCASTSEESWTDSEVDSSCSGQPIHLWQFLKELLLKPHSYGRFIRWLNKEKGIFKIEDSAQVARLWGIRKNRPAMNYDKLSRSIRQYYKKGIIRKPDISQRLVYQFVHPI
Summary of the method: as §1

ETV3 = target: T7, ETV3 (Homo sapiens, UniProt P41162-2 1-143)
T7 sequence: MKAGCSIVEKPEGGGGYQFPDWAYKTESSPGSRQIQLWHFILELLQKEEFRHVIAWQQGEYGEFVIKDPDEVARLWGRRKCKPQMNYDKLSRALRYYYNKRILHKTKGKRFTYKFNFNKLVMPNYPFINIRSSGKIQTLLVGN
Summary of the method: as §1

ETV6 = ETV6 (Homo sapiens, UniProt P41212 1-452)
Summary of the method: as §1

ERG = target: T8, ERG (Homo sapiens, UniProt P11308 1-479)
T8 sequence: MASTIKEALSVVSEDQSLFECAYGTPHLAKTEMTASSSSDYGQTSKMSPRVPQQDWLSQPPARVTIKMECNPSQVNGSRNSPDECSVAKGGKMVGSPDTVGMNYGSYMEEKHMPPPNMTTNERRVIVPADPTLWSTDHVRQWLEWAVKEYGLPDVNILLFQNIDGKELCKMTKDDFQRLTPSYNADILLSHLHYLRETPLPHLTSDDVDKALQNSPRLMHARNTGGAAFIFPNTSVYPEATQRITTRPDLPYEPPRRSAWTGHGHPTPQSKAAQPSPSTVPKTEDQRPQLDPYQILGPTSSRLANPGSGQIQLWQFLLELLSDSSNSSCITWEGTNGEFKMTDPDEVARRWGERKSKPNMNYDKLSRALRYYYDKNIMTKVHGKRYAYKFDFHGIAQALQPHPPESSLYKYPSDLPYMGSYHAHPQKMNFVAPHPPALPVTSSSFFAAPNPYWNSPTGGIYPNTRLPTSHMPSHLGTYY
Summary of the method: as §1

ELF4 = ELF4 (Homo sapiens, UniProt Q99607 1-663)
Summary of the method: as §1

ETV3L = target: T9, ETV3L (Homo sapiens, UniProt Q6ZN32 1-361)
T9 sequence: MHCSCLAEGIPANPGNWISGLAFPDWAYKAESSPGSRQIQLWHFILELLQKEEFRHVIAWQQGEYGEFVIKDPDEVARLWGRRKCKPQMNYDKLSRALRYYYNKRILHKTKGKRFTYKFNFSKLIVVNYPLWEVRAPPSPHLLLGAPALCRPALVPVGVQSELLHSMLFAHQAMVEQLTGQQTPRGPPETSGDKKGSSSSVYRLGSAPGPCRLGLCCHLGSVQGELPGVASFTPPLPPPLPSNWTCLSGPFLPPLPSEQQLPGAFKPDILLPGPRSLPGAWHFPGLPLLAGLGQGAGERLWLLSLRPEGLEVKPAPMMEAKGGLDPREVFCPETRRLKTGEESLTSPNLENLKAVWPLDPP
Summary of the method: as §1

ETS2 = target: T10, ETS2 (Homo sapiens, UniProt P15036 1-469)
T10 sequence: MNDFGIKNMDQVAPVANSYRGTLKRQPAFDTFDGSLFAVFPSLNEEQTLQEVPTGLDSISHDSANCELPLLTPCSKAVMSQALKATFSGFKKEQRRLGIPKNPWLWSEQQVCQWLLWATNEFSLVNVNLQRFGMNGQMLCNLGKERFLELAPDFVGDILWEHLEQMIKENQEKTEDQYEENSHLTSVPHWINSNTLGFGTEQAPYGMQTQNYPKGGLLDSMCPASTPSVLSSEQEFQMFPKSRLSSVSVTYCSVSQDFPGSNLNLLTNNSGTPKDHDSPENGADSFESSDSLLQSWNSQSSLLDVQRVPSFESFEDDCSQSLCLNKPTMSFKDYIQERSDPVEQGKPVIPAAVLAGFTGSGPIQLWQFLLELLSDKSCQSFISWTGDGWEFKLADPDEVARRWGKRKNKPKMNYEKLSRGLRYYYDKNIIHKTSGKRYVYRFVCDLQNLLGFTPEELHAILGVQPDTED
Summary of the method: as §1

ETV7 = target: T11, ETV7 (Homo sapiens, UniProt Q9Y603 1-341)
T11 sequence: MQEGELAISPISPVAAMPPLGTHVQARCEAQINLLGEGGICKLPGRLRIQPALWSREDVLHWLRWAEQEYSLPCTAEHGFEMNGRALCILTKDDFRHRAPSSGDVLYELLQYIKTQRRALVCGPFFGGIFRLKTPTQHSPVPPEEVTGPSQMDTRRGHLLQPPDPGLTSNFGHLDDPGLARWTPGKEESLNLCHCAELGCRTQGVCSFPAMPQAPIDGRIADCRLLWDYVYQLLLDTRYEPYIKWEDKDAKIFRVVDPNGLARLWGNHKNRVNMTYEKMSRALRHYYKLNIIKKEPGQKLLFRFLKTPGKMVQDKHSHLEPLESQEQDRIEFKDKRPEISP
Summary of the method: as §1

SPIB, sequence (Q01892 whole entry): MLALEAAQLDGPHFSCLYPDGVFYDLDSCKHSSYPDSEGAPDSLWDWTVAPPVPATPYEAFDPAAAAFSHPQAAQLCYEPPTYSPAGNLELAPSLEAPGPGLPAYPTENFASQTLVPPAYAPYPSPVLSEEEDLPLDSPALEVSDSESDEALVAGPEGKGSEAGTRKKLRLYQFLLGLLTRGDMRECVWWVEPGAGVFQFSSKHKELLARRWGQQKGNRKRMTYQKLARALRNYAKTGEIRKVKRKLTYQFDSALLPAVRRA
ETV1, sequence (P50549 whole entry): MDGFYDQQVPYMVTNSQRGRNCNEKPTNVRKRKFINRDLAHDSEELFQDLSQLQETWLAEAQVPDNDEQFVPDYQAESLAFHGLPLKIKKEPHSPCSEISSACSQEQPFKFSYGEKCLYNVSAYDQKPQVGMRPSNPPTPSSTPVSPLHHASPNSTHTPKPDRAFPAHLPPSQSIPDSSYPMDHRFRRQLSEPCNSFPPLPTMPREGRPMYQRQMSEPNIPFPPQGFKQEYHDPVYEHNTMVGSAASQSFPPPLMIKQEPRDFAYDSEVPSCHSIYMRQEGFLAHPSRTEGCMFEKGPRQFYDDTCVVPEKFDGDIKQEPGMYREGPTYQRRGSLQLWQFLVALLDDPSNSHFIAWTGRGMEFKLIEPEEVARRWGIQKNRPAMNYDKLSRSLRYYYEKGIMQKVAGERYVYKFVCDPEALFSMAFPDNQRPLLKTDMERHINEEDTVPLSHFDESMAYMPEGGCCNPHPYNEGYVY
ETV6, sequence (P41212 whole entry): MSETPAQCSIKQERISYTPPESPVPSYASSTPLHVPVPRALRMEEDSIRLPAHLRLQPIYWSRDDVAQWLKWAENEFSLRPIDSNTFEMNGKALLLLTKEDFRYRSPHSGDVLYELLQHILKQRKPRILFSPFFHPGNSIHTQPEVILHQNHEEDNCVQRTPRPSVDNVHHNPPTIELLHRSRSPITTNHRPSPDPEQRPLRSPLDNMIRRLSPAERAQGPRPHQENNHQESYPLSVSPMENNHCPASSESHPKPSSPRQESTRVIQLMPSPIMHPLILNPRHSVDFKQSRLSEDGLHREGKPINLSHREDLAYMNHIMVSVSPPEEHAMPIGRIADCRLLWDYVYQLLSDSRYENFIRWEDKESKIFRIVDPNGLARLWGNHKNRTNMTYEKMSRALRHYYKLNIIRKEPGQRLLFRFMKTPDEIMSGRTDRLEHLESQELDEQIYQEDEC
ELF4, sequence (Q99607 whole entry): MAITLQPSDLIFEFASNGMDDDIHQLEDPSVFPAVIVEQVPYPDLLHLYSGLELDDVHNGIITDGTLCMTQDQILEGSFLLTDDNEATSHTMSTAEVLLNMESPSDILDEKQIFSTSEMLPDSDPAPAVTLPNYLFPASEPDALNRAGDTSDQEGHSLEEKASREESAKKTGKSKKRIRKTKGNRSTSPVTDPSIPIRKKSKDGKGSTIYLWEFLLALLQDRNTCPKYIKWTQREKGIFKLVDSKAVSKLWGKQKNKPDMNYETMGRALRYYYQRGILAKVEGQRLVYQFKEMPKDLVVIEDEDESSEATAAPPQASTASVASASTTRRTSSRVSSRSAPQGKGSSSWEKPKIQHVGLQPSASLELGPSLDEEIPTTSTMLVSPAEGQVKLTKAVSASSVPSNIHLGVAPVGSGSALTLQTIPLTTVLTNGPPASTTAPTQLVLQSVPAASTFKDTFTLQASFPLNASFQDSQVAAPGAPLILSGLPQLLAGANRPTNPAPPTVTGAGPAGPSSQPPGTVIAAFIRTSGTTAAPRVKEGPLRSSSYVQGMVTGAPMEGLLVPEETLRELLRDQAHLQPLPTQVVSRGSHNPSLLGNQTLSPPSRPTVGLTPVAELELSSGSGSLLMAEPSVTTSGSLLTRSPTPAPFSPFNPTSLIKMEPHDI
ELF1, sequence (P32519 whole entry): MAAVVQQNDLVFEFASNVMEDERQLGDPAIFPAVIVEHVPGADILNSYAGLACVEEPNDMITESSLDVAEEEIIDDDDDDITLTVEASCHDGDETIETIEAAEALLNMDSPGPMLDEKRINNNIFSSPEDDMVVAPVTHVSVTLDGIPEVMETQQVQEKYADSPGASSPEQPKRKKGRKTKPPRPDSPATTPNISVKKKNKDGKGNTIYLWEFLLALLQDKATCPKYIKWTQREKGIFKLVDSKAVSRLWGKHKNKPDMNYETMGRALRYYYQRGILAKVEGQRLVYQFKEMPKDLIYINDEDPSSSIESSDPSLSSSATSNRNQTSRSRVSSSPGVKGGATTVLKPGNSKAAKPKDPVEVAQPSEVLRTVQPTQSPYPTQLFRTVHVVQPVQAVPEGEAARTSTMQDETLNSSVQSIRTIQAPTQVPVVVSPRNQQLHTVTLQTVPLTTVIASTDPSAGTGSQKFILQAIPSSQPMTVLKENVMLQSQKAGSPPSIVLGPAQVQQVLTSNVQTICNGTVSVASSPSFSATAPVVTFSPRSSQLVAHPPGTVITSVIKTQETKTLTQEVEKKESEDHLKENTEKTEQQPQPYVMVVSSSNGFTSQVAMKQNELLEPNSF

| Sequence | binding signal (ELK1) | binding signal (GABPA) | binding signal (ELF1) | binding signal (EHF) | binding signal (SPIB) | binding signal (SPIC) | binding signal (ELK4) | binding signal (ETV1) | binding signal (SPDEF) | binding signal (ETV3) | binding signal (ETV6) | binding signal (ERG) | binding signal (ELF4) | binding signal (ETV3L) | binding signal (ETS2) | binding signal (ETV7) |
| --- | --- | --- | --- | --- | --- | --- | --- | --- | --- | --- | --- | --- | --- | --- | --- | --- |
| TGAATC | 1.01 fold enrichment (6-mer frequency, TF over GST control) | 1.05 fold enrichment (6-mer frequency, TF over GST control) | 1 fold enrichment (6-mer frequency, TF over GST control) | 1.04 fold enrichment (6-mer frequency, TF over GST control) | 1.04 fold enrichment (6-mer frequency, TF over GST control) | 1.01 fold enrichment (6-mer frequency, TF over GST control) | 1.03 fold enrichment (6-mer frequency, TF over GST control) | 1.01 fold enrichment (6-mer frequency, TF over GST control) | 1.11 fold enrichment (6-mer frequency, TF over GST control) | 1.01 fold enrichment (6-mer frequency, TF over GST control) | 1.01 fold enrichment (6-mer frequency, TF over GST control) |  |  |  |  |  |
| GGATCT | 1.07 fold enrichment (6-mer frequency, TF over GST control) | 1.02 fold enrichment (6-mer frequency, TF over GST control) |  |  | 1.02 fold enrichment (6-mer frequency, TF over GST control) | 1.01 fold enrichment (6-mer frequency, TF over GST control) |  | 1.03 fold enrichment (6-mer frequency, TF over GST control) | 1.54 fold enrichment (6-mer frequency, TF over GST control) | 1.08 fold enrichment (6-mer frequency, TF over GST control) |  | 1.01 fold enrichment (6-mer frequency, TF over GST control) | 1.02 fold enrichment (6-mer frequency, TF over GST control) | 1.06 fold enrichment (6-mer frequency, TF over GST control) | 1 fold enrichment (6-mer frequency, TF over GST control) | 1.07 fold enrichment (6-mer frequency, TF over GST control) |

Reference: article PMC7862700, “An all-to-all approach to the identification of sequence-specific readers for epigenetic DNA modifications on cytosine”
